Active and inactive are the calls of the source. How the source made its calls: active means hit-call score of the fitted dose curve at least 0.9, where 1 is the maximum; inactive means score below 0.9.
Legend:
Details in all cases: mRNA level, 48 h; actives raise or lower the signal
[1] = read-out: ABC Transporter (ABCB11), ABCB11 (gene 8647); assay: LTEA_HepaRG_ABCB11: Life Technologies and Expression Analysis (LTEA) Assay for ABC Transporter (ABCB11) using HepaRG (AID 2283463)
Procedure, shortened: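 HepaRG, 48 h exposure, 8-pt half-log CRC top 100 uM, 0.5% DMSO vehicle, duplicates. Readout: TaqMan qRT-PCR of ABCB11 mRNA, housekeeping-normalized (ACTB/GAPDH/POLR2A). Bidirectional fit vs DMSO baseline.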

[2] = read-out: ABC Transporter (ABCC2), ABCC2 (gene 1244); assay: LTEA_HepaRG_ABCC2: Life Technologies and Expression Analysis (LTEA) Assay for ABC Transporter (ABCC2) using HepaRG (AID 2283464)
Procedure, shortened: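 Gene expression of ABCC2 was determined by qRT-PCR in HepaRG cells exposed 48 h to chemicals (highest 100 uM, half-log dilutions). Activity was fitted in both directions relative to 0.5% DMSO vehicle.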

[3] = read-out: Broad substrate specificity ATP-binding cassette transporter ABCG2 (Homo sapiens) (UniProt Q9UNQ0); assay: LTEA_HepaRG_ABCG2: Life Technologies and Expression Analysis (LTEA) Assay for ABC Transporter (ABCG2) using HepaRG (AID 2283465)
Procedure, shortened: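 HepaRG, 48 h exposure, 8-pt half-log series from 100 uM, 0.5% DMSO vehicle, duplicates. Readout: ABCG2 transcript by qRT-PCR (Fluidigm array), housekeeping-normalized; bidirectional curve fit relative to DMSO baseline.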

[4] = read-out: ATP-citrate lyase (ACLY), ACLY (gene 47); assay: LTEA_HepaRG_ACLY: Life Technologies and Expression Analysis (LTEA) Assay for ATP-citrate lyase (ACLY) using HepaRG (AID 2283466)
Procedure, shortened: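 qRT-PCR readout of ACLY transcript after 48 h chemical treatment of HepaRG cells; expression normalized to three housekeeping genes. Eight-point half-log series, highest 100 uM, 0.5% DMSO vehicle. Gain or loss fitted against DMSO baseline.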

[5] = read-out: Peroxisomal acyl-coenzyme A oxidase 1 (ACOX1) gene, ACOX1 (gene 51); assay: LTEA_HepaRG_ACOX1: Life Technologies and Expression Analysis (LTEA) Assay for Peroxisomal acyl-coenzyme A oxidase 1 (ACOX1) gene using HepaRG (AID 2283467)
Procedure, shortened: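 HepaRG, 48 h chemical exposure, 8-pt half-log series from 100 uM top, 0.5% DMSO vehicle, duplicates. Readout: ACOX1 mRNA by Fluidigm qRT-PCR, housekeeping-normalized; bidirectional fit vs DMSO baseline.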

[6] = read-out: Alkaline Phosphatase, Placental (ALPP) gene, ALPP (gene 250); assay: LTEA_HepaRG_ALPP: Life Technologies and Expression Analysis (LTEA) Assay for Alkaline Phosphatase, Placental (ALPP) gene using HepaRG (AID 2283468);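 on AC50: differentiated human HepaRG liver cells in serum-free induction medium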
Procedure, shortened: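 Expression of ALPP was quantified by qRT-PCR against three housekeeping genes in human HepaRG cultures treated for 48 h with an eight-point concentration series up to 100 uM. Activity in either direction was fitted relative to 0.5% DMSO.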

[7] = read-out: Bcl-2 (BAD) gene, BAD (gene 572); assay: LTEA_HepaRG_BAD: Life Technologies and Expression Analysis (LTEA) Assay for Bcl-2 (BAD) gene using HepaRG (AID 2283469)
Procedure, shortened: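 HepaRG, 48 h exposure, 8-pt half-log curve from 100 uM in 0.5% DMSO, duplicates. Readout: TaqMan qRT-PCR for BAD mRNA, housekeeping-normalised (ACTB/GAPDH/POLR2A); gain or loss fitted against DMSO baseline.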

[8] = read-out: Bcl-2 (BAX) gene, BAX (gene 581); assay: LTEA_HepaRG_BAX: Life Technologies and Expression Analysis (LTEA) Assay for Bcl-2 (BAX) gene using HepaRG (AID 2283470)
Procedure, shortened: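 qRT-PCR read-out of BAX mRNA, normalized to three housekeeping genes, after 48 h chemical exposure of human HepaRG cells in serum-free induction medium; eight-point half-log series, top 100 uM, 0.5% DMSO vehicle; bidirectional fit versus DMSO.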

[9] = read-out: adenosine kinase (ADK) gene, ADK (gene 132); assay: LTEA_HepaRG_ADK: Life Technologies and Expression Analysis (LTEA) Assay for adenosine kinase (ADK) gene using HepaRG (AID 2283471)
Procedure, shortened: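 Read-out is ADK transcript level measured by qRT-PCR and normalised to three housekeeping genes. Cells are human HepaRG, dosed for 48 h at up to 100 uM in 0.5% DMSO. Gain or loss of signal is fitted against DMSO controls.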

[10] = read-out: Apoptosis regulator Bcl-2 (Homo sapiens) (UniProt P10415); assay: LTEA_HepaRG_BCL2: Life Technologies and Expression Analysis (LTEA) Assay for Bcl-2 gene using HepaRG (AID 2283475)
Procedure, shortened: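 qRT-PCR read-out (Fluidigm TaqMan) of BCL2 transcript, normalised to three housekeeping genes, after 48 h chemical exposure of HepaRG cells; 8-point half-log series, top 100 uM, 0.5% DMSO vehicle. Gain or loss of signal fitted relative to DMSO baseline.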

[11] = read-out: Bcl-2 (BID) gene, BID (gene 637); assay: LTEA_HepaRG_BID: Life Technologies and Expression Analysis (LTEA) Assay for Bcl-2 (BID) gene using HepaRG (AID 2283476)
Procedure, shortened: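 HepaRG, 48 h exposure, 8-pt half-log series, top 100 uM, 0.5% DMSO vehicle, duplicates. Readout: BID mRNA by TaqMan qRT-PCR; housekeeping-normalized; bidirectional curve fit vs DMSO baseline.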

Caspase-3 (Homo sapiens) = Caspase-3 (Homo sapiens) (UniProt P42574); assay: LTEA_HepaRG_CASP3: Life Technologies and Expression Analysis (LTEA) Assay for cysteine-aspartic acid protease (CASP3) using HepaRG (AID 2283477)
Procedure, shortened: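 In HepaRG liver cells dosed for 48 h at up to 100 uM (eight-point, duplicate), CASP3 expression changes are scored by qRT-PCR. Activity is fitted in both directions with 0.5% DMSO as baseline.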

[12] = read-out: Cytochrome P450 (CYP24A1), CYP24A1 (gene 1591); assay: LTEA_HepaRG_CYP24A1: Life Technologies and Expression Analysis (LTEA) Assay for Cytochrome P450 (CYP24A1) using HepaRG (AID 2283478)
Procedure, shortened: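 Human liver HepaRG cultures receive each chemical for 48 h across an eight-point half-log series topping at 100 uM in 0.5% DMSO. Induction or suppression of CYP24A1 mRNA is scored relative to vehicle after housekeeping-gene normalization.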

[13] = read-out: cysteine-aspartic acid protease (CASP8), CASP8 (gene 841); assay: LTEA_HepaRG_CASP8: Life Technologies and Expression Analysis (LTEA) Assay for cysteine-aspartic acid protease (CASP8) using HepaRG (AID 2283480)
Procedure, shortened: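 qRT-PCR readout of CASP8 mRNA, normalized to three housekeeping genes, after 48 h chemical exposure of HepaRG cells; 8-point half-log series, top 100 uM, 0.5% DMSO vehicle. Bidirectional curve fitting against DMSO baseline.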

[14] = read-out: Cytochrome P450 2C19 (Homo sapiens) (UniProt P33261); assay: LTEA_HepaRG_CYP2C19: Life Technologies and Expression Analysis (LTEA) Assay for CYP2C19 using HepaRG (AID 2283482)
Procedure, shortened: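 Human HepaRG liver cells received test chemicals for 48 h (highest 100 uM, half-log dilutions in 0.5% DMSO). CYP2C19 mRNA induction or loss is read by multiplexed qRT-PCR and fitted in both directions versus vehicle.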

[15] = read-out: Apolipoprotein A-V (APOA5) gene, APOA5 (gene 116519); assay: LTEA_HepaRG_APOA5: Life Technologies and Expression Analysis (LTEA) Assay for Apolipoprotein A-V (APOA5) gene using HepaRG (AID 2283474)
Procedure, shortened: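 Human liver HepaRG cells are treated 48 h with test chemicals (100 uM top, half-log dilutions, 0.5% DMSO). APOA5 mRNA induction or loss is measured by qRT-PCR relative to vehicle.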

[16] = read-out: Cytochrome P450 (CYP1A2), CYP1A2 (gene 1544); assay: LTEA_HepaRG_CYP1A2: Life Technologies and Expression Analysis (LTEA) Assay for Cytochrome P450 (CYP1A2) using HepaRG (AID 2283479)
Procedure, shortened: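 Assesses CYP1A2 mRNA in human HepaRG liver cells after 48 h chemical exposure at up to 100 uM. Values come from qRT-PCR with bidirectional curve fitting relative to DMSO.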

[17] = read-out: Cytochrome P450 (CYP2B6), CYP2B6 (gene 1555); assay: LTEA_HepaRG_CYP2B6: Life Technologies and Expression Analysis (LTEA) Assay for Cytochrome P450 (CYP2B6) using HepaRG (AID 2283481)
Procedure, shortened: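 Using 48 h treatment of HepaRG cells in serum-free induction medium, concentrations spanned half-log steps from 100 uM in 0.5% DMSO vehicle. CYP2B6 mRNA induction or loss is scored by qRT-PCR against DMSO.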

BCL2L11 (gene 10018) = assay: LTEA_HepaRG_BCL2L11: Life Technologies and Expression Analysis (LTEA) Assay for Bcl-2 (BCL2L11) gene using HepaRG (AID 2283473)
Procedure, shortened: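 Cells were plated, cultured 48 h, switched to serum-free induction medium, then dosed in duplicate for 48 h at eight half-log concentrations up to 100 uM. Lysates underwent RNA isolation and TaqMan qRT-PCR; gain or loss versus DMSO was fitted.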

Measured: AC50

Sequence of Apoptosis regulator Bcl-2 (Homo sapiens) (P10415 whole entry, looked up): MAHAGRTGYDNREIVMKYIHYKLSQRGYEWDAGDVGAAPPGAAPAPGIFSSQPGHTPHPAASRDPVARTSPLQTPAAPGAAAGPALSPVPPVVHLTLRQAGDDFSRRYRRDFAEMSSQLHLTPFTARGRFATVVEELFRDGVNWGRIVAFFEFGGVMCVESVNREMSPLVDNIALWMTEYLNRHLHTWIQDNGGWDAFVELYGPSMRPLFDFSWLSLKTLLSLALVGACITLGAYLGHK
Sequence of Caspase-3 (Homo sapiens) (P42574 whole entry, looked up): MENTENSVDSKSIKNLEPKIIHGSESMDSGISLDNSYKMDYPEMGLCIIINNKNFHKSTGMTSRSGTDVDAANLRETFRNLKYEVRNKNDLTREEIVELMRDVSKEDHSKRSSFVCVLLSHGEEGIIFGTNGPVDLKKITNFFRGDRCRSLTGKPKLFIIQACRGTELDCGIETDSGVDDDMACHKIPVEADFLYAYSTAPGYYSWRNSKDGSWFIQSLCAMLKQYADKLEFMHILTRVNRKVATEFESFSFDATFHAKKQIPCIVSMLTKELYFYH
Sequence of Cytochrome P450 2C19 (Homo sapiens) (P33261 whole entry, looked up): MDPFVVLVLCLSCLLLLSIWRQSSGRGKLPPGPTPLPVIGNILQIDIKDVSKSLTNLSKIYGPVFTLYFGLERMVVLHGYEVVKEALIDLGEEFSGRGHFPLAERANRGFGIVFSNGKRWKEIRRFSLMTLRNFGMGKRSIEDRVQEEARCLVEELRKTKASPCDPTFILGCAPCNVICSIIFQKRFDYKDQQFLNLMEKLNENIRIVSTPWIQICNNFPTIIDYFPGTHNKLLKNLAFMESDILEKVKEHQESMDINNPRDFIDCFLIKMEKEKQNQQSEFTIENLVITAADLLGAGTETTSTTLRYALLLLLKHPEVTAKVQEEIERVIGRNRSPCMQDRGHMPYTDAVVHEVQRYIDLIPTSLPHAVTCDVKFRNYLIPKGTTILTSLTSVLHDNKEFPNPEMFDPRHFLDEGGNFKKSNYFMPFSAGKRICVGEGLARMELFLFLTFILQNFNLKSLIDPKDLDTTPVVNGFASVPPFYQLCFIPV
Sequence of Broad substrate specificity ATP-binding cassette transporter ABCG2 (Homo sapiens) (Q9UNQ0 whole entry, looked up): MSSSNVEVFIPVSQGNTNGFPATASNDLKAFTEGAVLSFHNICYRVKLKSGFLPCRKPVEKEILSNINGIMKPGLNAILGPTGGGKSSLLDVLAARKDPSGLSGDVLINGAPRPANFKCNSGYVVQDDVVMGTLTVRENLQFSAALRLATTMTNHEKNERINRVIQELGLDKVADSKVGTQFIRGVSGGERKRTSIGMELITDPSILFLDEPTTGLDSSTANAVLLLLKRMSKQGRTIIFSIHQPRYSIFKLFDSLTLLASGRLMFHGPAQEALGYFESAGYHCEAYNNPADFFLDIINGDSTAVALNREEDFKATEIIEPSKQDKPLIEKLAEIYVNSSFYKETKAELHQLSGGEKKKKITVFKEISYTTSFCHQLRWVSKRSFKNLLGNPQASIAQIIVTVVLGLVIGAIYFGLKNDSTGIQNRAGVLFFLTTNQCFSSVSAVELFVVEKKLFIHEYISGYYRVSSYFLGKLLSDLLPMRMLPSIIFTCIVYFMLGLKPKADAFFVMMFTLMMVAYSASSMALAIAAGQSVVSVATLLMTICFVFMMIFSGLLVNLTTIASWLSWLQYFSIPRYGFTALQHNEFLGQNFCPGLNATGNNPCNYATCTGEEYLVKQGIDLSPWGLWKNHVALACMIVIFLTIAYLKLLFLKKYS

CCCCCCC(C=O)=Cc1ccccc1
inactive: [1] | [2] | [3] | [4] | [5] | [6] | [7] | [8] | [9] | [10] | [11] | Caspase-3 (Homo sapiens) | [12] | [13] | [14]

CC(C)OC(=O)C(C)(C)Oc1ccc(C(=O)c2ccc(Cl)cc2)cc1
inactive: [1] | [2] | [3] | [4] | [5] | [6] | [7] | [8] | [9] | [10] | Caspase-3 (Homo sapiens) | [12] | [13] | [14]
active: [15] 0.0432 µM | [11] 0.0422 µM

CCCCCCCCCC[N+](C)(C)[O-]
inactive: [1] | [2] | [3] | [4] | [5] | [6] | [7] | [8] | [9] | [15] | [10] | [11] | Caspase-3 (Homo sapiens) | [12] | [16] | [13] | [14]
active: [17] 34 µM

CCCC(=O)O
inactive: [1] | [2] | [3] | [4] | [5] | [6] | [7] | [8] | [9] | BCL2L11 (gene 10018) | [10] | [11] | Caspase-3 (Homo sapiens) | [12] | [16] | [13] | [14]

Nc1nc(=S)c2[nH]cnc2[nH]1
inactive: [6] | [7] | [9] | [10] | [11] | Caspase-3 (Homo sapiens) | [12] | [13]
active: [1] 7.88 µM | [2] 21.1 µM | [3] 8.31 µM | [4] 10.2 µM | [5] 12.2 µM | [8] 3.39 µM | [15] 3.48 µM | [17] 5.84 µM | [14] 9.48 µM

O=Cc1ccccc1C=O
inactive: [1] | [2] | [3] | [4] | [5] | [6] | [7] | [8] | [9] | [15] | [10] | [11] | Caspase-3 (Homo sapiens) | [12] | [13] | [14]
active: [16] 7.32 µM

OCC(CO)n1cnc(-c2ccc(F)cc2)c1-c1ccnc(Oc2ccccc2)n1
inactive: [1] | [4] | [5] | [6] | [7] | [8] | [9] | BCL2L11 (gene 10018) | [10] | [11] | Caspase-3 (Homo sapiens) | [12] | [13]
active: [2] 24.7 µM | [3] 16 µM | [14] 12.4 µM

O=C(N[C@@H](c1ccccc1)[C@@H]1CCCCN1)c1cccc(C(F)(F)F)c1Cl
inactive: [3] | [7] | [8] | [10] | [11] | [12]
active: [1] 24.1 µM | [2] 78.1 µM | [4] 11.4 µM | [5] 74.2 µM | [6] 10.8 µM | [9] 78.2 µM | BCL2L11 (gene 10018) 85.7 µM | Caspase-3 (Homo sapiens) 50 µM | [13] 82.8 µM | [17] 32.7 µM | [14] 78.8 µM

Source: PubChem BioAssay (EPA / NIEHS)
